Laboratory results reported in publication PMC5540273 (PLoS ONE, 2017).

Tests used:
Settings in all cases: concentration: 1 μM, replicates: in singlicate; n = 1
PLK2 = test system: PLK2
PLK3 = test system: PLK3
PLK4 = test system: PLK4
PRKCD = test system: PRKCD
PRKCE = test system: PRKCE
PRKCH = test system: PRKCH
PRKCI = test system: PRKCI
PRKCQ = test system: PRKCQ
PRKD1 = test system: PRKD1
PRKD2 = test system: PRKD2
PRKD3 = test system: PRKD3
PRKG1 = test system: PRKG1
PRKG2 = test system: PRKG2
PRKR = test system: T1, PRKR
T1 construct: gene EIF2AK2

PRKX = test system: PRKX
PRP4 = test system: PRP4
PYK2 = test system: T2, PYK2
T2 construct: gene PTK2B

QSK = test system: QSK
RAF1 = test system: RAF1
RET = test system: RET
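Further: KINOMEscan kinase panel screen.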

| SMILES | %Inh (PLK2) | %Inh (PLK3) | %Inh (PLK4) | %Inh (PRKCD) | %Inh (PRKCE) | %Inh (PRKCH) | %Inh (PRKCI) | %Inh (PRKCQ) | %Inh (PRKD1) | %Inh (PRKD2) | %Inh (PRKD3) | %Inh (PRKG1) | %Inh (PRKG2) | %Inh (PRKR) | %Inh (PRKX) | %Inh (PRP4) | %Inh (PYK2) | %Inh (QSK) | %Inh (RAF1) | %Inh (RET) |
| --- | --- | --- | --- | --- | --- | --- | --- | --- | --- | --- | --- | --- | --- | --- | --- | --- | --- | --- | --- | --- |
| CN(C)CCNS(=O)(=O)c1ccc(-c2ccnc3[nH]ccc23)cc1 [GSK977620] | 0% | 0% | 1% | 83% | 88% | 82% | 21% | 62% | 0% | 10% | 11% | 95.4% | 97.4% | 0% | 68% | 0% | 20% | 8% | 1% | 2% |
| CC(=O)Nc1cn2nc(Oc3cccc(NC(=O)c4cccc(C(F)(F)F)c4)c3)ccc2n1 | 0% | 0% | 0% | 0% | 0% | 0% | 0% | 0% | 18% | 17% | 0% | 11% | 13% | 4% | 0% | 0% | 7% | 0% | 99.8% | 100% |
| COc1cccc(CC(=O)N2CCc3cc(-c4cn(C)c5ncnc(N)c45)ccc32)c1 [GSK2608899] | 0% | 0% | 4% | 17% | 1% | 10% | 31% | 0% | 18% | 1% | 0% | 22% | 0% | 15% | 3% | 0% | 25% | 11% | 0% | 37% |
| c1ccc(Oc2ccc(Nc3ccnc4cc(-c5ccc(CN6CCCCC6)o5)ccc34)cc2)nc1 [GW567143] | 0% | 0% | 44% | 7% | 0% | 5% | 0% | 10% | 0% | 12% | 0% | 6% | 0% | 0% | 7% | 2% | 0% | 27% | 0% | 11% |
| CN(C)c1ncnc2nc[nH]c12 [SKF-31736] | 20% | 30% | 1% | 0% | 3% | 0% | 0% | 0% | 0% | 0% | 0% | 19% | 0% | 0% | 0% | 0% | 0% | 27% | 0% | 0% |
| COc1cccc2c(-c3ccncc3)c(-c3ccc(F)cc3)nn12 [GW468513] | 0% | 0% | 0% | 6% | 25% | 30% | 26% | 41% | 29% | 20% | 43% | 0% | 0% | 0% | 10% | 25% | 12% | 0% | 33% | 22% |
| O=C1NC(=O)C(c2ccccc2Cl)=C1Nc1cccc(Cl)c1 [SB-342409] | 0% | 0% | 0% | 0% | 42% | 0% | 9% | 100% | 0% | 0% | 22% | 0% | 0% | 0% | 15% | 0% | 5% | 5% | 37% | 1% |
| Cc1ccc(NC(=O)c2ccc(Cl)c(Cl)c2)cc1-c1ccc(C(=O)Nc2ccncc2)cc1 [GSK1398460] | 0% | 0% | 8% | 0% | 10% | 22% | 0% | 15% | 15% | 0% | 23% | 13% | 0% | 7% | 17% | 0% | 13% | 0% | 78% | 38% |
| COc1cccc(-c2nc(-c3ccccc3)[nH]c2-c2ccncc2)c1 [SB-610250] | 0% | 0% | 0% | 0% | 7% | 0% | 25% | 0% | 14% | 0% | 11% | 0% | 0% | 0% | 0% | 70% | 0% | 8% | 34% | 25% |
| Cl.O=C(Nc1ccc(Oc2ccc3[nH]c(NC(=O)c4ccco4)nc3c2)cc1)Nc1cc(C(F)(F)F)ccc1F [GW683134] | 0% | 0% | 0% | 4% | 0% | 0% | 0% | 9% | 0% | 0% | 37% | 12% | 0% | 0% | 20% | 27% | 10% | 0% | 94.7% | 99.9% |
| N#CC1(c2cccc(C(=O)Nc3cccc(Oc4ccc5nc(NC(=O)C6CC6)sc5n4)c3)c2)CC1 | 5% | 21% | 0% | 5% | 9% | 0% | 18% | 40% | 40% | 0% | 0% | 16% | 0% | 7% | 0% | 21% | 0% | 18% | 100% | 100% |
| Nc1ncnc2scc(-c3ccc(NC(=O)Cc4cc(F)ccc4F)cc3)c12.O=C(O)C(F)(F)F [SB-731254-M] | 66% | 47% | 35% | 27% | 2% | 34% | 43% | 3% | 0% | 0% | 14% | 0% | 0% | 15% | 14% | 26% | 21% | 32% | 10% | 23% |
| Cn1cc(-c2cnc(N)c3c(-c4ccc5c(c4)CCN5C(=O)Cc4ccccc4)csc23)cn1 [GSK2593074] | 41% | 16% | 19% | 9% | 0% | 0% | 0% | 0% | 6% | 0% | 0% | 0% | 0% | 8% | 0% | 0% | 6% | 1% | 0% | 34% |
| Cc1ccc(-c2ccc3occ(-c4ccc(S(C)=O)cc4)c3c2)nn1 (stereo not drawn) | 0% | 0% | 2% | 1% | 0% | 0% | 0% | 13% | 30% | 9% | 0% | 14% | 0% | 0% | 0% | 13% | 0% | 0% | 6% | 0% |
| CCn1c(-c2nonc2N)nc2c(-c3ccccc3)ncc(OCCCN)c21.O=C(O)C(F)(F)F.O=C(O)C(F)(F)F [GSK260205] | 0% | 0% | 0% | 97.9% | 97.3% | 95.6% | 69% | 93% | 91.2% | 93.6% | 100% | 5% | 95.7% | 0% | 28% | 27% | 6% | 27% | 6% | 91.7% |
